Bioassay records deposited in PubChem BioAssay by National Center for Advancing Translational Sciences (NCATS).
An excerpt weighted towards active compounds, which were near 3.2% of everything screened.
GBA activity: Glucocerebrosidase; Lysosomal acid glucosylceramidase (Homo sapiens), P04062; purified enzyme, resorufin glucoside fluorescence (screen aimed at inhibitors), 20 min; Potency, µM; actives 1.1% (n = 48,000); AID 360, 2006; in the data active = potency below about 15 µM; inconclusive = mostly about 16 µM to 33 µM;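 note: the screen sought inhibitors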
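Compounds titrated against 0.2 nM normal enzyme, 30 uM resorufin beta-D-glucopyranoside substrate, citrate/phosphate buffer with taurocholate and tween-20, pH 5.9. Reaction ran 20 min at room temperature; fluorescence (Ex 548/Em 600) gave AC50.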
PK Bst: Pyruvate Kinase. Potency, µM. AID 361, 2006. purified pyruvate kinase, luminescence ATP production; ribose 5-phosphate activator present at AC10. actives 1.2% (n = 51,000); in the data active = potency below about 11 µM; inconclusive = mostly about 12 µM to 25 µM;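 the screen sought inhibitors and activators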;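 note: scaled between full activation by ribose 5 phosphate and full inhibition by luteolin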
Luciferase inh: qHTS Assay for Inhibitors of Firefly Luciferase | Luciferin 4-monooxygenase (Photinus pyralis), P08659 | purified firefly luciferase, luminescence, 8 min | Potency, µM (highest dose often 57.1 µM), for the others: at the top dose activity change, negative = inhibition, actives largely listed as inhibitors | actives 2.2% (n = 72,000) | AID 411, 2009; active = well fitted inhibition curve with a large enough effect; inconclusive = small, poorly fitted or top-dose-only effect; note: % is set by controls: 0 for no effect and ±100 for the full control effect; nearly all actives have a fitted effect of over 40% in size
Target sequence (P08659 whole entry, looked up): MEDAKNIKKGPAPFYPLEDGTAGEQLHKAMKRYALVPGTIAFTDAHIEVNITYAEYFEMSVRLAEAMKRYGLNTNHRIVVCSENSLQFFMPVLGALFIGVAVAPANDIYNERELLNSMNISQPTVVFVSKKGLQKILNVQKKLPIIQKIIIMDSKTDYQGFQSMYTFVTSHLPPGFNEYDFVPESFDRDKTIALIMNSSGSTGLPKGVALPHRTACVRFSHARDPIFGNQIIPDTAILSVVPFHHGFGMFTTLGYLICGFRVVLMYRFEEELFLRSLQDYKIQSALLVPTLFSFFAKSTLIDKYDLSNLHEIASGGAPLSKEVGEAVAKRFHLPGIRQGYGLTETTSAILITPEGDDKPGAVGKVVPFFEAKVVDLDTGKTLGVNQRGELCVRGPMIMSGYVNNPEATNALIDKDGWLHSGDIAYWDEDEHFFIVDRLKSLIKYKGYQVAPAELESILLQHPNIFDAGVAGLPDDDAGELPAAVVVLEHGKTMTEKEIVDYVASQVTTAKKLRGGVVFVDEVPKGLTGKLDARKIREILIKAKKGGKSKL
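Substrate buffer containing 10 uM ATP (pH 7.2 imidazole, Mg2+, KCl, detergent, BSA) is dispensed, compound pinned in, then luciferase/luciferin detector mix added. After 8 min at ambient temperature, light output is measured.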
An asterisk follows results filed as active; i = inactive; ? = inconclusive; / = no result shown; [ ] = another dose, or the depositor's remark. Potency is the fitted concentration of half-maximal effect.

SMILES	GBA activity	PK Bst	Luciferase inh
COC(=O)[C@@H]1CC[C@H](C)[C@@H](c2ccc(C)cc2)N1C(=O)c1ccc(/C=N\OC[C@@H](C)[C@H](OCc2ccccc2)C(C)C)cc1	/	/	0%[11.4 µM]
C[C@@](N)(Cc1c[nH]c2ccccc12)C(=O)O	/	/	2%[11.4 µM]
O=C(NCCN1CCOCC1)c1cc2ccccc2o1	>77	>57	5%
Cc1ccc2nc(C3CCN(CC(=O)Nc4ccc5c(c4)OCCO5)CC3)[nH]c2c1	/	>57	-7%
COc1cccc(NC(=O)c2cccs2)c1	>77	/	?
CN(c1ccccc1C(=O)Nc1ccc2c(c1)OCCO2)S(C)(=O)=O	>77	>57	2%
O=C(Nc1ccc2c(c1)nc1n2CCSC1)c1ccccc1	/	?	10µM*
C#CCCCO/N=C1/C[C@@H](O)[C@@H](O)[C@@H]2[C@@H]3C(=O)N(C(C)(C)C)C(=O)[C@H]3CC[C@@H]12	/	/	2%[11.4 µM]
O=C(CN1CCN(c2ccccn2)CC1)Nc1ccc(Cl)c(C(F)(F)F)c1	?	>57	4%
O=C(c1cc2ccccc2o1)N1CCCCCC1	>77	>57	-3%
O=C(Nc1ccc(-c2noc(CCc3ccccc3)n2)cc1)c1ccco1	>77	?	10µM*
O=C(Nc1cccc(-c2cnc3ccccc3n2)c1)c1ccco1	>77	?	-10%
C=CCOc1ccc(/C=C/C(C)=N\O)cc1	/	/	16µM*
COC(=O)Cn1ncc2c(C)n(Cc3ccccc3)c(C)c2c1=O	/	/	20µM*
Cc1ccc(N2CC(C(=O)NC3=NCCS3)CC2=O)cc1 (stereo not drawn)	>77	>57	4%
Cn1cccc1C(=O)OCc1csc(-c2ccccc2)n1	>77	9.3*	7.9µM*
CCOC(=O)c1cc(-c2ccc(N)cc2)sc1N	>77	?	13µM*
Cc1ccc2nc(NC(=O)CN3CCOCC3)sc2c1	>77	>57	-3%
C=CCn1c(COc2ccc(F)cc2)nnc1SCC(=O)NC(=O)NCc1ccco1	15*	>57	-33%
N#CC(CC(=O)O)=C(c1ccccc1)c1ccccc1	/	/	4%[11.4 µM]
N[C@@H](CO)C(=O)O	/	/	0%
COc1ccc2c(c1)sc1nc(-c3ccccc3)cn12	/	0.055*	0.063µM*
Cc1ncoc1C(=O)Nc1nccs1	>77	>57	-1%
Cc1cc(=O)[nH]c(/N=C(\N)Nc2ccc(Cl)cc2)n1	/	/	1%[11.4 µM]
CCOc1ccc2nc(N3CCC(C(=O)N4CCN(c5ccccn5)CC4)CC3)sc2c1	/	/	6.3µM*
SMILES	GBA activity	PK Bst	Luciferase inh
COc1cccc(CNc2ccc3nc(-c4ccc(N)cc4)c(OC)n3n2)c1	/	/	2%
Cc1c(C(=O)Nc2ccncc2)oc2ccccc12	/	>57	-10%
COCCNc1nc(-c2cccc(NS(C)(=O)=O)c2)nc2ccccc12	/	/	-1%[2.29 µM]
O=C(Nc1ccc(CN2CCOCC2)cc1)c1cccs1	>77	/	25µM*
Nc1nncn1C(=O)c1cccs1	>77	2.5*	3%
Nc1c(C(=O)OCC2CCCO2)c2nc3ccccc3nc2n1C1CCCCC1 (stereo not drawn)	?	8.9*	-2%
COc1ccc(-c2noc(CCC(=O)Nc3cc(OC)ccc3OC)n2)cc1	>77	>57	-12%
COc1ccc(NC(=O)Nc2cccs2)cc1OC	>77	i	25µM*
c1cncc(-c2nnc3sc(-c4ccco4)nn23)c1	/	>26	-2%[25.5 µM]
CCCCNc1ncnc2c1cnn2-c1ccc(C)cc1C	/	/	-5%
Oc1c(C=Nc2cccnc2)sc2ccccc12	/	11*	13µM*
CC(=O)c1cccc(NC(=O)c2cnn3ccccc23)c1	/	/	13µM*
COCCOC(=O)c1[nH]c2c(c1C)C(=O)C(C(=O)OC)C(C)C2 (stereo not drawn)	/	/	10µM*
COC(=O)CNc1c(-c2ccccn2)nc2ccc(Br)cn12	>77	?	13µM*
CC(=O)NC1=C(OS(=O)(=O)c2ccc(C)cc2)CN(C)C1=O	/	/	5%[11.4 µM]
O=C(O)CCCN1CCCCC1	/	/	2%[11.4 µM]
O=S(=O)(Nc1ccc2c(c1)OCCO2)c1cccs1	>77	4.2*	-25%
N#Cc1nc(-c2ccc(OCc3ccccc3)cc2)oc1N1CCOCC1	>77	2*	6%
O=c1c(-c2ccccc2)nc2cnc(Oc3cccc(Cl)c3)nc2n1C[C@H]1CCCO1	/	/	1%[11.4 µM]
CC(C)CNS(=O)(=O)c1ccc(CCC(=O)N2CCN(Cc3ccc4c(c3)OCO4)CC2)cc1	>77	2.8*	2%
COc1ccccc1CCn1c(=O)c(-c2ccccc2)nc2cncnc21	/	/	0%[11.4 µM]
O=C(O)/C=C/c1ccc(O)c(O)c1	/	>11	-2%[25.5 µM]
CCOc1cc(-c2nc(-c3ccc(OC)cc3)no2)cc(OCC)c1OCC	/	/	1%
O=C(O)c1c[nH]c2c(ccc3[nH]cc(C(=O)O)c(=O)c32)c1=O	/	/	1%[11.4 µM]
c1ccc2c(c1)NC(c1ccncc1)n1c-2nc2ccccc21 (stereo not drawn)	/	i	-29%[25.5 µM]
SMILES	GBA activity	PK Bst	Luciferase inh
C[C@@H](c1ccccc1)N1C(=O)[C@H]2[C@H]3[C@H](O)[C@H](O)C/C(=N/OC[C@@H](O)COCc4ccco4)[C@H]3CC[C@@H]2C1=O	/	/	1%[11.4 µM]
O=C(c1ccco1)N1CCN(C(=O)c2cc(-c3ccncc3)nc3ccc(Br)cc23)CC1	>77	7.6*	2%
CCOC(=O)C1CCCN(C(=O)Cn2cnc3c2c(=O)n(C)c(=O)n3C)C1 (stereo not drawn)	/	/	2%
CC1(NC[C@@H](O)COc2cccc3[nH]ccc23)CCC(C(C)(C)NC(=O)CBr)CC1 (stereo partly drawn)	/	/	-3%
O=C(O)c1cc(=O)[nH]c(SCc2ccccc2)n1	/	/	1%[11.4 µM]
c1ccc(CCc2ccccc2-c2nc(-c3ccccn3)no2)cc1	>77	/	1%
Cc1cc(C(=O)CN2C(=O)CCC2=O)c(C)n1Cc1ccccc1	>77	>57	-3%
CC(C)C(=O)Nc1cccc(-c2nc3ccccc3o2)c1	>77	>57	-1%
CS(=O)(=O)N1CCC2(CCCN(Cc3ccccc3)C2)CC1	/	/	0%[11.4 µM]
CCCc1nc2ccccc2c(C(=O)OC2CCOC2=O)c1CC (stereo not drawn)	12*	>57	1%
CCNc1ncc2nc(C)c(=O)n(Cc3cccs3)c2n1	/	/	1%[11.4 µM]
Nc1nc(N)c(CCCCc2ccccc2)c(N)n1	/	/	2%[11.4 µM]
CN1C(=O)CSc2ccc(NC(=O)N3CCc4ccccc43)cc21	>77	8.2*	13µM*
CCc1ccc(CCC(=O)Nc2nnc(CC)s2)o1	12*	>57	4%
Cc1cc(C(=O)OCC(=O)N2CCOCC2)c2ccccc2n1	>77	>57	4%
CC(=O)c1cccc(NC(=O)Nc2cccnc2)c1	/	>57	-25%
O=S(=O)(O)n1ccnc1 (tested in a mixture with another compound)	/	/	1%[11.4 µM]
O=C(OCc1nnc(-c2ccc(Cl)cc2)o1)c1ccc(=O)n(Cc2ccccc2)n1	>77	9.8*	-1%
CCOC(=O)CC(=O)CSc1nc2ccc(C)cc2cc1C#N	13*	?	-27%
COc1ccc(NS(=O)(=O)c2cc(C)ccc2C)cc1	/	>11	-1%
O=C(Nc1cccc(F)c1)N1CC2(CCN(C(=O)c3cccc(F)c3)CC2)C1	/	/	-2%[11.4 µM]
CC(C)C[C@@H](N)C(=O)Nc1ccc2ccccc2c1	/	/	0%[11.4 µM]
NC(=O)c1cc(-c2ccccc2)nc(N2CCCCCC2)n1	>77	>57	0%
COc1ccccc1-c1nc(C#N)c(N2CCN(Cc3ccccc3)CC2)o1	12*	>57	-4%
